High-throughput results: PubChem BioAssay, Center for Chemical Genomics, University of Michigan
This is one part of a sample in which hits are shown more often than they occur.
Dicer inh: human Dicer pre-microRNA cleavage inhibition; Q9UPY3; cat-ELCCA pre-miR-21 Dicer processing, chemiluminescence; active compounds read high; z-score at 25 µM; hit rate 6% among 47,000; AID 1347074; in the data active = z-score above about 3, passing the limit was not always enough;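 also: plate controls were vehicle for no effect and no enzyme for full effect; higher signal means more uncleaved substrate so more Dicer inhibition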
* hit, by the source's call.

SMILES	Dicer inh
FC(F)(F)c1ccc(NCn2nnc3ccccc32)cc1	-5.33
COc1ccccc1C1C(C(=O)OCC2CCCO2)=C(C)NC2=C1C(=O)CCC2 (stereo not given)	-0.11
O=C(Nc1ccc(-c2nc3ncccc3o2)cc1)c1ccc([N+](=O)[O-])o1	0.38
CCOC(=O)c1cnn2c1NC(c1ccccc1)CC2C(F)F (stereo not given)	-1.19
C[n+]1cc(-c2ccccc2)nc(N2CCOCC2)n1	1.16
Cc1c2c(=O)n(-c3ccccc3)[nH]c2cc(=O)n1CCc1c[nH]c2ccccc12	3.01*
COCCOC(=O)C1=C(C)Nc2nc3ccccc3n2C1c1ccncc1 (stereo not given)	-0.54
COc1ccccc1C1Nc2ccc(C)cc2-c2cc(C)nn21 (stereo not given)	3.45*
CN(C)c1ncnc2c1[nH]c1ccccc12	3.52*
CN(C)CCCN1C(=O)C(=O)/C(=C(\O)c2ccccc2)C12C(=O)N(C)c1ccccc12 (stereo not given)	1.8
Cn1c(-c2ccc(C#N)cc2)nc(=O)c2cc(Cl)ccc21	0.16
CC1(C)CC(=O)C=C(SCC(=O)Nc2ccccc2Cl)S1	0.39
COc1ccc(C2/C(=C(/O)c3ccc(Cl)cc3)C(=O)C(=O)N2CCO)cc1 (stereo not given)	-1.7
CCNC(=O)Nc1nc2ccccc2s1	4.41*
COc1ccc2[nH]c(C)c(CN3CCC(C)CC3)c(=O)c2c1	3.48*
CSC(=NC#N)S/C=C/C(=O)c1cccc(Br)c1	-2.23
O=C(CC1(O)C(=O)Nc2ccc(Br)cc21)c1ccc2c(c1)OCCO2 (stereo not given)	-1.14
c1ccc2sc(NC3=NCN(Cc4ccc5c(c4)OCO5)CN3)nc2c1	2.83
CC1(C)CC(=O)C2=C(C1)Nc1ccccc1NC2c1ccccc1OCc1ccccc1 (stereo not given)	-1.05
O=C1CS(=O)(=O)N(Cc2ccccc2)c2ccccc21	0.28
CCOC(=O)C(CC)Sc1ncnc2sc3c(c12)CCCC3 (stereo not given)	-4.39
CCOC(=O)C(=CNc1cc(C(=O)OC)ccc1C)C(=O)OCC	-0.45
COc1cc(OC)c(C(F)(F)F)cc1NCN1C(=O)CCC1=O	0.78
CSCCn1c(-c2ccccc2)cc(C(=O)Nc2ccccc2)c1C	-5.15
NC(=O)CSc1nnc2n(Cc3ccccc3)c(=O)c3c(n12)-c1ccccc1CC31CCCCC1	2.96
SMILES	Dicer inh
COC(=O)C1=C(N)Oc2cc(N(C)C)ccc2C1c1ccccc1OC (stereo not given)	3.17*
N/C(=N\O)c1cnn2c(-c3cccc(C(F)(F)F)c3)ccnc12	3.79
O=C(Nc1ccc(OC(F)(F)F)cc1)Nc1ccc(Sc2ccc(Cl)cc2)nc1	-1.05
COc1cccc2c1OC(c1ccc(O)cc1)N1N=C(c3ccccc3O)CC21 (stereo not given)	4.01
COc1ccc(C2CC(=O)C3=C(C2)Nc2nc4ccccc4n2C3c2ccco2)cc1 (stereo not given)	-0.8
CN1C/C(=C\c2ccccc2)C(=O)/C(=C/c2ccccc2)C1	-1.55
CN(Cc1ccccc1)S(=O)(=O)c1ccc(NC2=NS(=O)(=O)c3ccccc32)cc1	0.36
O=C1c2ccccc2C(=O)N1c1snnc1-c1ccccc1	-0.51
COc1ccc(C2CC(=O)C3=C(C2)NC(C)=C(C#N)C3c2ccc3c(c2)OCO3)cc1 (stereo not given)	0.58
Cc1nc(-c2ccc(S(=O)(=O)N3CCCN(c4nc5ccc(Cl)cc5s4)CC3)s2)cs1	-0.96
CCN1C(=O)C2(/C(=C(/O)c3ccc(C)cc3)C(=O)C(=O)N2CCCOC)c2ccccc21 (stereo not given)	3.27*
O=C(NC(=O)N1CCCC1)c1ccc(Oc2ccc(Cl)cc2)c([N+](=O)[O-])c1	-0.17
O=C(N1CCN(c2ccccc2)CC1)N1c2ccccc2Sc2ccccc21	1.28
COc1ccc(-c2cc(C(F)F)n3ncc(C(=O)N4CCSCC4)c3n2)cc1	3.04*
CCN(C(=O)C(Cc1ccccc1)C(=O)N(CC)c1ccccc1)c1ccccc1	14
COc1cc2c(cc1OC)CN(S(=O)(=O)c1ccc3c(c1)CCC(C)(C)O3)CC2	-0.69
O=C(O)COCC(=O)Nc1nc(-c2ccc(F)c(F)c2)cs1	-1.08
Fc1ccc2c(c1)c1nnc(SCCN3CCOCC3)nc1n2Cc1ccccc1	-0.4
c1ccc(Cc2cn3cc(-c4ccccc4)nc3s2)cc1	-0.47
CNS(=O)(=O)c1ccc(C)cc1I	0.09
O=C1Sc2ccc(S(=O)(=O)Nc3ccc4oc(=O)sc4c3)c3cccc1c23	10.6*
Cc1cc(C)c2c(n1)sc1c(N3CCN(c4ccccc4)CC3)ncnc12	1.39
O=c1[nH]oc(O)c1-c1ccccc1	0.27
N/C(=N\C(=S)Nc1ccc(Cl)c(Cl)c1)c1ccccc1	5.38*
COc1ccc(C2/C(=C(\O)c3ccc(F)cc3)C(=O)C(=O)N2c2nnc(C)s2)cc1OC (stereo not given)	1.7
SMILES	Dicer inh
Cc1nc(Nc2nc3ccccc3c(=O)[nH]2)nc2c(C)cccc12	3.96*
NC(N)=NC(N)=Nc1cccc(Cl)c1Cl	2.94
CC(C)(C)NC(=O)O/N=C(\N)c1ccc(NS(C)(=O)=O)cc1	-0.7
O=C1C(=O)N(CCCN2CCOCC2)C(c2ccco2)/C1=C(\O)c1ccc(Cl)cc1 (stereo not given)	2.43
CCOC(=O)c1c(NC(=O)c2ccco2)sc2c1CCC(C)C2 (stereo not given)	3.27*
CS(=O)(=NC(=O)c1ncc(C(F)(F)F)cc1Cl)c1ccc(C(F)(F)F)cn1 (stereo not given)	10.9
Cc1ccc(/C(O)=C2/C(=O)C(=O)N(CC(C)C)C2c2ccccn2)cc1 (stereo not given)	-0.94
N#Cc1c(-c2ccc(Cl)c(Cl)c2)cc(-c2ccc(Cl)cc2)[nH]c1=O	2.13
COc1cc(C2CC(=O)Nc3c2ccc2ccccc32)cc(Br)c1OC (stereo not given)	0.98
CN1c2ccsc2C(=O)/C(=C\Nc2ccccn2)S1(=O)=O	0.61
N=C(N)SCc1cccc(CSC(=N)N)c1F	-3.4
COC(=O)c1nn(-c2ccc(F)cc2)ccc1=O	-0.48
N#CCCN(C(=S)Nc1ccc(F)cc1)C1CCCCC1	0.85
CC(=O)Oc1ccc2oc3c(c2c1)C(=O)CCC3	4.75*
Fc1cc(Cl)ccc1CSc1nc2ncc(Br)cc2[nH]1	0.09
c1ccc(-c2nn3c(-c4ccccc4)nnc3s2)cc1	-0.02
CCOC(=O)C1=C(C)NC2=C(C(=O)CC(C)(C)C2)C1c1cc(OC)cc(OC)c1 (stereo not given)	0.55
O=C1C(=O)N(CCN2CCOCC2)C(c2cccs2)/C1=C(\O)c1ccccc1 (stereo not given)	1.26
COc1ccccc1C1CCN(c2ccc(C(F)(F)F)cc2[N+](=O)[O-])CC1	0.04
CC(SCC(=O)O)(SCC(=O)O)c1ccccc1	0.37
Cc1ccc(-n2nnnc2SCCOc2ccc(C)c(C)c2)cc1	9.75*
Oc1c(C(Nc2ccccc2Cl)c2ccccn2)ccc2cccnc12 (stereo not given)	13.7
COc1cc(C2c3c(oc4ccccc4c3=O)C(=O)N2Cc2ccccc2Cl)ccc1O (stereo not given)	3.21*
Cc1nn(-c2ccccc2)cc1/C=N/Nc1ncnc2c1cnn2-c1ccccc1	1.78
CCOCCOC(=O)C1=C(C)NC2=C(C(=O)CCC2)C1c1cc(Br)c(O)c(OC)c1 (stereo not given)	0.03
SMILES	Dicer inh
O=C(Nc1ccc2c(c1)CS(=O)(=O)C2)c1cccs1	0.38
Cc1cc(C(C)(C)C)cc(S(=O)(=O)Nc2ccc(O)c(Sc3ncn[nH]3)c2)c1C	8.25
Cc1cc(Cl)ccc1N=C(C#N)C1=C(O)c2ccccc2C1=O	4.78*
CC1(C)CC(=O)c2cc(C(=O)Nc3ccc4c(c3)C(=O)NC4=O)c(=O)n(-c3ccc(Cl)cc3)c2C1	0.35
CC(C)(C)c1ccc(S(=O)(=O)Nc2ccc(O)c(Cl)c2)cc1	2.33
COC(=O)c1ccc(C2Nc3ccccc3-c3nnc(SC)nc3O2)cc1 (stereo not given)	-1.35
O=C(Nc1cc(C(F)(F)F)ccc1Cl)C(=S)N1CCOCC1	-0.41
CC(=O)OCC12COC(c3ccc(OC(C)=O)cc3)C(C(C)=CC1C)C2C (stereo not given)	3.42*
CSc1nnc2c(n1)OC(C)Nc1ccccc1-2 (stereo not given)	5.76
